# In PubChem BioAssay:
# Assays:
# [1] = molecular target: Tumor necrosis factor receptor superfamily member 10B (Homo sapiens) (UniProt O14763); assay: caspase-8 TRAIL sensitization, hit retest, confirmation, cell-based, NB7+caspase-8, with/without TRAIL, luminescence panel (AID 651596); settings: NB7 neuroblastoma + caspase-8, TRAIL sensitization, luminescence viability, with TRAIL, mean of runs, at 10 µM, stronger effect = higher value
# [2] = as above; settings: NB7 neuroblastoma + caspase-8, without TRAIL, luminescence viability, without TRAIL, mean of runs, at 10 µM
# Chain of Tumor necrosis factor receptor superfamily member 10B (Homo sapiens) (O14763 whole entry, looked up): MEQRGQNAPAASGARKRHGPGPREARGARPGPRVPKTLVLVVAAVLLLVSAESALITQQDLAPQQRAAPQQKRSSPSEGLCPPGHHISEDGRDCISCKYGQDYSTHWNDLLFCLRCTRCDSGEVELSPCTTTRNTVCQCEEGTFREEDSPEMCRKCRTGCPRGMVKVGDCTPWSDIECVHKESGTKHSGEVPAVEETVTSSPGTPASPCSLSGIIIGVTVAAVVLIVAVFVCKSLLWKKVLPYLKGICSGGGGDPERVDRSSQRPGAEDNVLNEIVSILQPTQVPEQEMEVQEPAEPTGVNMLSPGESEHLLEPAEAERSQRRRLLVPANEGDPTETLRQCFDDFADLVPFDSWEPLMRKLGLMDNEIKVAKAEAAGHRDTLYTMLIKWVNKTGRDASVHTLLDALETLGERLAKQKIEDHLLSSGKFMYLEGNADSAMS
Structure (SMILES),activity [1] [%],activity [2] [%]
CCOC(=O)c1nn(-c2ccc3c(c2)CCN3C(C)=O)cc1O,47,47.6
O=c1c2c(nc3cc(-c4ccc(F)cc4)[nH]n13)CCCC2,71.5,68.3
Cc1ccc(NC(=S)c2nc3ccccc3[nH]2)cc1,74.3,69.7
CCCCN(C)C(=O)c1ccc(Nc2nc(C(N)Cc3ccc(C(F)(F)F)cc3)cs2)nc1 (configuration not stated),56.9,90.2
CN1/C(=C\C(=O)C[n+]2ccc(C(=O)c3ccccc3)cc2)C(C)(C)c2ccccc21,15.8,27.4
O=C(Nc1nc(=O)c2ccccc2s1)c1ccc(Cl)cc1,66.1,72.6
C#Cc1ccc(NC(=O)C2(C)CCN2C(=O)Cc2ccc(-c3ccccc3)cc2)cc1 (configuration not stated),94.4,68.4
COc1cc(NC(=O)Nc2nc(C(N)Cc3ccc(C(F)(F)F)cc3)cs2)cc(OC)c1OC (configuration not stated),29.9,74.6
C=CCN1C=CC(=C/C=C(/C#N)C(=O)OCC)C=C1,50.2,41.9
c1c2c(cc3sc(N4CCCCC4)nc13)OCO2,56,44.2
O=C(OCc1cc(=O)oc2cc(O)ccc12)c1cc(S(=O)(=O)N2CCOCC2)ccc1F,84.1,70.9
O=C(OCn1ncc(Cl)c(Cl)c1=O)c1ccc(C(F)(F)F)cc1,95.2,94
CC(=O)n1cc(N(C(=O)CCl)c2ccccc2)c2ccccc21,99.6,99.8
COn1c(SCc2ccc(Cl)cc2)nc2ccccc2c1=O,67,47.9
COc1ccc(-c2cc3ccccc3cn2)cc1,57.4,54.3
Cc1ccc(-c2nc(N/N=C/c3ccncc3)c3ccccc3n2)cc1,98,96.7
